Activity calls are given as the source filed them. The calls were made as follows: active = hit-call score of the fitted dose curve at least 0.9, where 1 is the maximum; inactive = score below 0.9.
test: IUF_NPC3_neuronal_differentiation_120hr: Leibniz Research Institute for Environmental Medicine (IUF) 120-hour Neuronal Differentiation Assay (NPC3) (AID 2284301)
Procedure: IUF_NPC2-5 is a cell-based, multiplexed assay that uses hNPC, a human primary neural progenitor cells, with measurements taken at 72 or 120 hours after chemical dosing in a 96-well plate. Human neural progenitor cells (hNPC) are generated from human fetal brain cortex at gestational week (GW) 16-19. In the neural progenitor cell migration and differentiation assay (NPC2-5), hNPCs grown as spheres are plated on an extracellular matrix and migrate and differentiate out of the sphere core. The processes radial glia migration, neuronal and oligodendrocyte migration as well as neuronal differentiation, neuronal morphology and oligodendrocyte differentiation are studied using automated phase contrast imaging and automated fluorescence imaging in combination with high content image analysis. In parallel, the cell viability is assessed using an alamar blue viability assay and the cytotoxicity using a lactate dehydrogenase dependent membrane integrity assay.IUF_NPC3_neuronal_differentiation_120hr is one of 12 assay components measured from the IUF_NPC2-5 assay. Neuronal differentiation is determined as the number of all TUBB3 positive cells in percent of the number of Hoechst-positive nuclei in the total neurosphere migration area (see IUF_NPC2a_ glia_migration_120hr) after 120 hr of migration/differentiation. Neurons are automatically identified using a convolutional neural network (CNN) that was trained using manually annotated images of differentiated neurons. Data from the IUF_NPC3_neuronal_differentiation_120hr component was analyzed at the endpoint IUF_NPC3_neuronal_differentiation_120hr in the positive analysis fitting direction relative to DMSO as the negative control and baseline of activity. Using a type of differentiation reporter, gain or loss-of-signal activity can be used to understand developmental effects.
Culture protocol: After the cell expansion period the cells are cultured for up to four weeks in which they are passaged every week as described in 3.6. Between one to three days after passaging spheres at a size of 0.3 mm are picked for the test method. For the assessment of neural progenitor cell migration and differentiation, the spheres are plated on poly-D-lysine/laminin coated 96-well flat bottom plates in differentiation medium (N2) to initiate migration and differentiation. Thereby one 0.3 mm big sphere is plated in the middle of a well. The differentiation medium consists of DMEM and Ham's F12 at a ratio of 3 to 1 supplemented with 1% N2 and 1% penicillin and streptomycin. Within 5 days NPCs radially migrate out of the sphere core and differentiate into radial glia cells (nestin positive), neurons (TUBB3 positive), oligodendrocytes (O4 positive) and astrocytes (GFAP positive). Cultivation during the test method is performed at 37C and 5% CO2 at a ph of 7.2-7.6.Exposure: 0.3 mm big hNPC are plated in the already prepared test conditions. Exposure starts at day 0 of differentiation and is continued over five days of differentiation until the experiment is terminated. Cells are fed with fresh medium at day 3 of differentiation. Therefore, half of the test condition solution (e.g. solvent control or compound dilution) is replaced by freshly prepared test condition solution.Test Method: Migration distance and cytotoxicity is determined after 72 hours based on brightfield images of each well. The assay is terminated by the assessment of cell viability and cytotoxicity as well as cell fixation after 120 h. Immunocytochemistry is performed for Hoechst positive nuclei, TUBB3 positive neurons and O4 positive oligodendrocytes. On the ICC images, migration after 120 hours, neuronal and oligodendrocyte number, neuronal morphology and neuron/oligodendrocyte specific migration is assessed. immunocytochemical staining (ICC) generates an image for each sphere. The plates are scanned using an automated high content imaging device and all nuclei and their positions are determined automatically based on their intensity and size. […]

SMILES	AC50	outcome
Cc1ccc(-c2c(Cl)nc(C#N)n2S(=O)(=O)N(C)C)cc1	31.3 µM (active)	–
C=CC1(C)OC(=O)N(c2cc(Cl)cc(Cl)c2)C1=O (centres undefined)	–	inactive
N#Cc1nn(-c2c(Cl)cc(C(F)(F)F)cc2Cl)c(N)c1S(=O)C(F)(F)F (centres undefined)	–	inactive
CO/C=C(/C(=O)OC)c1ccccc1Oc1cc(Oc2ccccc2C#N)ncn1	–	inactive
CCCCC(CC)COC(=O)c1ccccc1C(=O)OCC(CC)CCCC (centres undefined)	–	inactive
CCOc1cc(Oc2ccc(C(F)(F)F)cc2Cl)ccc1[N+](=O)[O-]	–	inactive
CNC(=O)ON=CC(C)(C)SC	–	inactive
COP(=S)(OC)Oc1nc(Cl)c(Cl)cc1Cl	–	inactive
CN(C)C(=S)SSC(=S)N(C)C	13.5 µM (active)	–
CCOC(=O)CC(SP(=S)(OC)OC)C(=O)OCC (centres undefined)	–	inactive
COC(=O)N(OC)c1ccccc1COc1ccn(-c2ccc(Cl)cc2)n1	0.0497 µM (active)	–
CC(C)(C)c1ccc(CSc2cnn(C(C)(C)C)c(=O)c2Cl)cc1	–	inactive
COP(N)(=O)SC (centres undefined)	–	inactive
CCCCOC(=O)c1ccccc1C(=O)OCCCC	–	inactive
